Hit rate of the full screen: of about 2,200 compounds, about 480 (22%) were called active. The rule behind the calls is not given here. The list is a sample of the results. Potency and affinity values are given separately.
Experiment: S. Typhimurium GFP fluorescence modified counterscreen for PhoP regulon inhibitor project dose response (AID 1981);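 note: 0% = induced DMSO wells and 100% = uninduced wells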
Settings: 4 h; series mostly up to 150 µM; inhibition: at the top concentration

| Compound | inhibition |
| --- | --- |
| COCCn1cc(C(=O)N2CCC(C)CC2)c2c3ccccc3n(C)c2c1=O | -18.2% (inactive) |
| C=CCNc1ncnc2c1[nH]c1ccc(Cl)cc12 | 29.7% (inactive) |
| C=CCNc1ncnc2c1[nH]c1ccc(C)cc12 | 35.9% (inactive) |
| O=c1cc(Cc2ccccc2)[nH]c(=S)[nH]1 | 32.9% (inactive) |
| CCNC(=O)COC(=O)CCC(=O)c1cccs1 | 14.6% (inactive) |
| Cc1cccc(OCC(=O)N2CCN(Cc3ccncc3)CC2)c1 | -3.8% (inactive) |
| O=C(CN(c1ccc(F)cc1)S(=O)(=O)c1ccc2c(c1)OCCO2)NCc1cccnc1 | -5.53% (inactive) |
| COc1ccc(-c2ccc3c(N)c(C(=O)c4cccc(OC)c4)sc3n2)cc1 | 16.2% (inactive) |
| N#Cc1nc(-c2ccco2)oc1NCCCN1CCOCC1 | -7.05% (inactive) |
| CCSc1cc(N2CCCC2)nc(-c2cccc(C)c2)n1 | -4.48% (inactive) |
| COc1cccc(-n2c(SCC(=O)Nc3ccc4c(c3)CCC4)nc3ccccc3c2=O)c1 | 19.7% (inactive) |
| CCOc1ccc(NC(=O)CCC(=O)n2nc(C)cc2C)cc1 | 1.24% (inactive) |
| Cc1ccc(CNC(=O)C2CCCN(S(=O)(=O)c3c(C)noc3C)C2)cc1 (stereo not given) | 1.56% (inactive) |
| O=C(c1ccccc1S(=O)(=O)NCc1ccccc1)N1CCCC1 | -24.7% (inactive) |
| CC(=O)Nc1ccc(-n2nnnc2SCC(=O)Nc2cccc(NC(=O)c3ccco3)c2)cc1 | 2.42% (inactive) |
| O=[N+]([O-])c1ccccc1/C=N/N1CCN(c2ccncc2S(=O)(=O)N2CCCCC2)CC1 | -9.65% (inactive) |
| C=CCNC(=O)CC(=O)N/N=C/c1ccc(C(=O)OC)cc1 | 1.15% (inactive) |
| Cc1ccc(Cn2c(=N)n(CC(=O)c3ccc([N+](=O)[O-])cc3)c3ccccc32)cc1 | -11.2% (inactive) |
| COc1ccc(/C=N/NC(=O)CC(=O)NCc2cccnc2)cc1 | -0.29% (inactive) |
| COC(=O)c1ccc(Nc2cc(C)nc3ccccc23)cc1 | -13% (inactive) |
| Cc1ccc(C(=O)NC(=S)Nc2cccc3c(C)cc(C)nc23)cc1 | -12.6% (inactive) |
| COc1ccc2nc(-c3ccccc3)cc(OC)c2c1 | -1.78% (inactive) |
| CN1c2ccccc2C(C)(C)[C@]12C=Cc1cc(O)ccc1O2 | 8.27% (inactive) |

| Compound | inhibition |
| --- | --- |
| CC(=O)Nc1cccc(OC(=O)c2ccoc2C)c1 | -14.3% (inactive) |
| Nc1ccc(C2(c3ccc(N)cc3)c3ccccc3-c3ccccc32)cc1 | 18.9% (inactive) |
| Cc1ccc(C(=O)NCC(=O)OCC(=O)N2CCCc3ccccc32)cc1 | -12.3% (inactive) |
| O=C(N/N=C/c1cn(-c2ccccc2)nc1-c1ccc(F)cc1)c1ccc2c(c1)OCO2 | 30.2% (inactive) |
| O=C(NNC(=O)c1ccccc1-n1cccc1)c1ccc(Cl)c(Cl)c1 | -16.2% (inactive) |
| O=C(Cn1ncc2c(=O)oc3ccccc3c21)N1CCN(c2ccccn2)CC1 | 2.19% (inactive) |
| O=C1c2ccccc2C(=O)N1Cc1nc(-c2ccccn2)no1 | -13.3% (inactive) |
| CC(C)Nc1cc(C(F)(F)F)nc(-c2ccccn2)n1 | -21.8% (inactive) |
| N#Cc1ccc(N=c2ssnc2Cl)cc1 | 8.15% (inactive) |
| CC(C)CCNC(=O)C(c1ccco1)N(Cc1ccc(F)cc1)C(=O)c1snc(C(N)=O)c1N (stereo not given) | -5.54% (inactive) |
| COc1cc(C2C(C(=O)c3ccc(C)o3)=C(O)C(=O)N2CCc2ccccc2)ccc1O (stereo not given) | 11.2% (inactive) |
| CCOC(=O)c1c(NC(=O)Nc2ccc(C)cc2)sc2c1CCN(C)C2 | -0.83% (inactive) |
| NC(=O)c1c(NC(=O)CN2C(=O)CCC2=O)sc2c1CCCCC2 | -16.9% (inactive) |
| CC(C)(C)C1CCc2c(sc(NC(=O)c3cccs3)c2C(=O)N2CCCCC2)C1 (stereo not given) | 8.2% (inactive) |
| O=[N+]([O-])c1ccc(-n2nnnc2-c2ccccc2)c([N+](=O)[O-])c1 | 14.8% (inactive) |
| CN(C)C(CNC(=O)Nc1cccc(Cl)c1)c1cccnc1 (stereo not given) | 3.94% (inactive) |
| Cc1cc2c(c(=O)n1C)C(Cc1ccccc1)C(C#N)=C(N)O2 (stereo not given) | -7.35% (inactive) |
| OC1(c2cccc(C(F)(F)F)c2)CCN(c2ncnc3c2[nH]c2ccccc23)CC1 | 3.4% (inactive) |
| COc1ccc2c(c1)CC/C(=C\Nc1ccc3c(c1)OCO3)C2=O | -7% (inactive) |
| COc1ccc(C2C=C(c3ccc(Cl)cc3)Nc3nc(NC(C)=O)nn32)cc1 (stereo not given) | -1.96% (inactive) |
| CCCSc1ncc(Cl)c(C(=O)Nc2ccc(S(=O)(=O)N3CC(C)OC(C)C3)cc2)n1 (stereo not given) | -15.2% (inactive) |
| O=C(NC1CC1)C1=NOC(CNc2ncc(C(F)(F)F)cc2Cl)C1 (stereo not given) | -16% (inactive) |
| O=C(NCc1cccnc1)c1cc2ccccc2oc1=O | -21.1% (inactive) |

| Compound | inhibition |
| --- | --- |
| CC(=O)N1N=C(c2ccco2)CC1c1ccc(Br)cc1 (stereo not given) | 22.8% (inactive) |
| O=C1NC(=O)C(=C2CCCCCC2)S1 | 16% (inactive) |
| Cc1ccc(-c2csc(N=C(N)N)n2)cc1 | 31.5% (inactive) |
| c1ccc(OCCCN2CCCC2)cc1 | -12.3% (inactive) |
| Clc1ccc(OCCN2CCN(c3ncnc4sccc34)CC2)cc1 | -10.9% (inactive) |
| COc1ccc(Br)cc1C(=O)NCc1cccnc1 | -7.4% (inactive) |
| Clc1ccccc1OCCn1ccnc1 | -5.79% (inactive) |
| NC(=O)N1OCC2COc3ccc4ccccc4c3C21 (stereo not given) | -6.03% (inactive) |
| Cc1ccccc1CS(=O)(=O)c1snnc1C | -7.82% (inactive) |
| O=C(CNC(=O)c1ccco1)OCC(=O)c1ccc2c(c1)CCCC2 | 6.72% (inactive) |
| Cc1cc(=O)[nH]c(N/N=C/c2c[nH]c3ccccc23)n1 | -13.5% (inactive) |
| Fc1ccc(-c2n[nH]c(=S)n2/N=C/c2c[nH]c3ccccc23)cc1 | -21.6% (inactive) |
| CSc1ccc(C(=O)/C=C/c2ccc(N)cc2)cc1 | 1.48% (inactive) |
| O=C(O)C1CCCN1S(=O)(=O)c1ccc2[nH]c(=O)c(=O)[nH]c2c1 (stereo not given) | 1.08% (inactive) |
| Cc1cc(C)c(C#N)c(SCc2cn3ccccc3n2)n1 | -6.87% (inactive) |
| CCS(=O)(=O)Nc1cc(C(=O)OC)ccc1C(=O)OC | -22.5% (inactive) |
| Cc1ccc(-n2nnnc2SCC(=O)Nc2ncc(Cc3ccccc3Cl)s2)cc1 | 5.85% (inactive) |
| CCOc1cc(CNn2cnnc2)ccc1OCC(=O)NC1CCCCC1 | 1.83% (inactive) |
| CCN(CCO)Cc1csc2ccccc12 | -5.22% (inactive) |
| CCOc1ccccc1OCC(=O)Nc1ccc(S(=O)(=O)Nc2nc(C)cc(C)n2)cc1 | -2.84% (inactive) |
| CCOCCCNC(=S)Nc1cc(C)cc(C)c1 | -14.4% (inactive) |
| COc1cccc(-c2nc(-c3ccc(Br)o3)no2)c1 | -17.1% (inactive) |
| CCN(CC)c1ccc(/C=C(\C#N)C(=O)NCc2ccco2)cc1 | -8.76% (inactive) |

| Compound | inhibition |
| --- | --- |
| Cc1ccc(NC(=S)NCCc2ccccc2)c(C)c1 | -5.87% (inactive) |
| CCc1cccc(NC(=O)CCCSc2nc3ccccc3[nH]2)c1 | 11% (inactive) |
| Cc1cc(C)cc(-n2c(C)cc(C=C(C#N)C#N)c2C)c1 | -13% (inactive) |
| CCCc1cnc(NCCNCC(O)COc2ccc(Cl)c(Cl)c2)nc1 (stereo not given) | -10.6% (inactive) |
| CCC(=O)c1ccc(OCC(O)CNCc2ccc(F)cc2)cc1 (stereo not given) | -5.96% (inactive) |
| CC(=O)Nc1ccc(NS(=O)(=O)c2ccc3c(c2)n(C)c(=O)n3C)cc1 | -12.4% (inactive) |
| Cc1ccc(NC(NC(=O)c2ccccn2)C(Cl)(Cl)Cl)cc1 (stereo not given) | -12.7% (inactive) |
| O=C(NCc1ccco1)c1cccc(Nc2nc3ccc(Br)cc3[nH]2)c1 | -5.31% (inactive) |
| O=C(NC(=S)N1CCN(c2c(Cl)cccc2[N+](=O)[O-])CC1)c1cccs1 | -9.8% (inactive) |
| Cc1ccc(C(=O)N/N=C/c2ccc([N+](=O)[O-])s2)cc1 | 13.9% (inactive) |
| COc1ccc(/C=N/NC(=O)c2ccc3c(c2)OCCO3)cc1[N+](=O)[O-] | 4.72% (inactive) |
| O=C(Nc1cnn(Cc2ccc(F)cc2)c1)c1cnccn1 | -5.34% (inactive) |
| Cc1ccccc1-n1nnnc1Sc1nnnn1-c1ccccc1 | 13.9% (inactive) |
| O=C1c2ccccc2C(=O)N1CCc1csc(-c2cccc(Cl)c2)n1 | -17.8% (inactive) |
| O=C(COC(=O)/C=C/c1ccco1)Nc1cccc([N+](=O)[O-])c1 | 7.24% (inactive) |
| CCOc1ccc2c(c1)nc(SCC(=O)c1ccc(Br)s1)n2C | -4.82% (inactive) |
| CC(=O)Nc1c(O)nc(SCC(=O)N2CCN(c3ccc(F)cc3)CC2)[nH]c1=O | -0.15% (inactive) |
| Cc1c(Cl)cccc1NC(=O)CSCC(N)=O | -12.2% (inactive) |
| CSCC[C@H](NC(=O)Nc1ccc(C)cc1)C(=O)O | 9.33% (inactive) |
| N#Cc1c(N)nc(SCC(=O)NC2CCCCC2)c(C#N)c1-c1ccc(Cl)cc1 | -13.9% (inactive) |
| CCCCCCCCn1c2c(c(=N)c3c1CCC3)CCCC2 | 34.2% (inactive) |
| CCCCn1c(NCCO)nc2ccccc21 | -8.11% (inactive) |
| CCCCn1c(=N)n(CC(=O)C(C)(C)C)c2ccccc21 | 7.95% (inactive) |

| Compound | inhibition |
| --- | --- |
| N=c1c2c(n(Cc3ccc(Br)cc3)c3c1CCC3)CCCC2 | 12.1% (inactive) |
| CCCCC1CCC(C(=O)Nc2ccccc2)CC1 (stereo not given) | 5.03% (inactive) |
| COC(=O)C(C)N1C(=O)S/C(=C\c2cc(C)n(-c3ccccn3)c2C)C1=O (stereo not given) | -11% (inactive) |
| Cc1ccc2nc(-c3ccc(Br)o3)oc(=O)c2c1 | -2.46% (inactive) |
| O=C1N=c2ccccc2=C1c1[nH]c(=S)[nH]c1O | 2.01% (inactive) |
| O=C1c2ccccc2-c2onc3ccc(NCc4ccco4)c1c23 | -2.4% (inactive) |
| CCn1c(=N)n(CC(O)c2ccccc2)c2ccccc21 (stereo not given) | -4.05% (inactive) |
| Cc1ccc(/C=C/c2ccc(=O)n(Cc3ccccc3Cl)n2)cc1 | 6.88% (inactive) |
| [O-]/[N+](=C\c1ccncc1)c1ccccc1 | -0.55% (inactive) |
| CCCn1c(NCCO)nc2ccccc21 | -11.6% (inactive) |
| c1csc(C2Nc3cccc4cccc(c34)N2)c1 | -2.56% (inactive) |
| Brc1ccc(NC2=Nc3ccccc3CC2)cc1 | -2.31% (inactive) |
| O=C(Nc1cnn(Cc2ccc(Cl)cc2Cl)c1)c1noc2c1CCCC2 | -15.3% (inactive) |
| Cc1cccc(-n2c(SCC(N)=O)nc3c(c2=O)C2(CCCC2)Cc2ccccc2-3)c1 | 7.03% (inactive) |
| COC(=O)c1sccc1NC(=O)c1csc2c1CCCC2 | 0.07% (inactive) |
| COc1ccc(NC(=O)CN2CCCCC2)c([N+](=O)[O-])c1 | 5.56% (inactive) |
| Oc1ccccc1CN1CCCN(Cc2ccccc2O)C1 | 2.41% (inactive) |
| CC(C)Cc1oc(C(=O)O)cc1CN1CCOCC1 | 1.81% (inactive) |
| Cc1ccc(Oc2ccc3c(c2)C(=O)N(c2ccc(S(=O)(=O)Nc4nccs4)cc2)C3=O)cc1 | -19.4% (inactive) |
| COc1cc(OC)cc(C(=O)N[C@H](C(=O)OCC(=O)Nc2ccc(C(N)=O)cc2)C(C)C)c1 | -7.59% (inactive) |
| COc1ccccc1-n1c(SCc2cc(=O)oc3cc(O)ccc23)nc2ccccc2c1=O | -5.8% (inactive) |
| COc1cccc(C2C3=C(Nc4[nH]n(-c5ccccc5)c(=O)c42)c2ccccc2C3=O)c1 (stereo not given) | 5.13% (inactive) |
| CC(C)Oc1cccc(C(=O)NC(=S)Nc2ccccc2)c1 | -7.54% (inactive) |

— PubChem BioAssay AID1981 (Southern Research Specialized Biocontainment Screening …, 2009)
